Screening data from PubChem BioAssay.
Rows were chosen to be rich in hits. Some 2.7% of all compounds tested hit in one or more screens of this group.
GALC G270D act: enhancers of human galactocerebrosidase G270D mutant activity in cells; 45,000 compounds, 0.1% hits; Potency, µM (series often up to 57.5 µM), most hits filed as activators; 145M-Twi-hGALC-G270D cells (Twitcher mouse brain line with human GALC G270D), HMU-beta-Gal fluorescence, 48 h; also: 0% is about no effect; nearly all actives have a fitted effect of over 65% in size
Target sequence (P54803 whole entry G286D): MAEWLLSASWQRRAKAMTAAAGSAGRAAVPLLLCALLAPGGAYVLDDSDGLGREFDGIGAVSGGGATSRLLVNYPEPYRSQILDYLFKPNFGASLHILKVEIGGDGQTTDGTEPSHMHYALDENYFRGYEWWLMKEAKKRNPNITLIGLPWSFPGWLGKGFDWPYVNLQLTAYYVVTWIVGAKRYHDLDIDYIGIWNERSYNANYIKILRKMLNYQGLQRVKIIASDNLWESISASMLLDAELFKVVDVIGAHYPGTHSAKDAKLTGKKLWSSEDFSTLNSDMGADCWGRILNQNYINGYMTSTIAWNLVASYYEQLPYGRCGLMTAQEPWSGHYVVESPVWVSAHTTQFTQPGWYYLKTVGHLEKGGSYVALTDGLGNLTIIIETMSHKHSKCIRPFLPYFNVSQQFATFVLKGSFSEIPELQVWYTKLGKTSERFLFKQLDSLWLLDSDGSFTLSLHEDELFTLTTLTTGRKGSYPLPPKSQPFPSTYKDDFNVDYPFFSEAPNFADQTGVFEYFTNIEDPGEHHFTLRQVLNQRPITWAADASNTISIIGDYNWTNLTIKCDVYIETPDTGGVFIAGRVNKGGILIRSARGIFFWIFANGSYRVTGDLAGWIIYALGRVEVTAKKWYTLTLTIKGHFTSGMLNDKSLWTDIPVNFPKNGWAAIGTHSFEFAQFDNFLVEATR
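Fluorogenic HMU-b-Gal hydrolysis (0.1 mM final, pH 5.2 citrate-phosphate with 1 mg/mL sodium taurocholate; carbonate stop buffer) measures mutant GALC activity after compound treatment of live 145M-Twi Twitcher brain cells stably carrying human GALC-G270D, with wild-type GALC line alongside; activation sought.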
HTT-AS act: HTT-AS promoter activation; HEK293 HTT-AS promoter firefly luciferase reporter, 24 h; response scale: percent change from vehicle, -100% = no light; Potency, µM (highest dose often 57.5 µM), for the others: at the top dose activity change, positive = activation, actives largely listed as activators; 48,000 compounds, 0.24% hits; AID 1508624; also: nearly all actives have a fitted effect of over 55% in size
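HEK293 Fluc reporter, 2,500 cells/well, 24 h pre-culture; cpds up to 57.5 uM final, 24 h 37 degrees C; Dual-Glo, 10 min RT; normalized vehicle = 0%, zero RLU = -100%.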
HTT promoter inh: HTT promoter inhibition | HEK293 HTT promoter firefly luciferase reporter, 24 h | Potency, µM (highest dose often 57.5 µM), for the others: at the highest dose activity change, negative = inhibition, hits mostly inhibitors | 48,000 compounds, 0.93% hits | AID 1508623; also: nearly all actives have a fitted effect of over 50% in size
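Luminescence was read after Dual-Glo reagent and a 10 min room-temperature incubation. Values were normalized to vehicle (0% activity) and zero RLU (-100% activity). Reporter HEK293 cells had been exposed to compounds (up to 57.5 uM final) for 24 h.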
NTMT1 inhibitor: NTMT1 methyltransferase inhibition; Q9BV86; NTMT1 MTase-Glo SAH luminescence, purified enzyme; Potency, µM (highest dose often 114 µM), without a hit: top-dose activity change, negative = inhibition, usual class: inhibitors; AID 1645870; 59,000 compounds, 2.5% hits;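 also: plate controls were DMSO vehicle for no effect and no enzyme for full effect; nearly all actives have a fitted effect of over 65% in size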
* hit, by the source's call; ! = a repeat was not active; [ ] = remark or other dose. Calls follow the shape of the dose curve; as a rule, active = well fitted curve in the direction sought with a large enough effect; inconclusive = small, poorly fitted or top-dose-only effect, or another doubt; inactive = no such curve, though single readings can be large; an effect the other way counts as inactive or inconclusive. Potency is read from the fitted curve at half-maximal effect.

For Cc1cn([C@H]2C[C@H](N[S+](=O)([O-])Cc3ccccc3)[C@@H](CO)O2)c(=O)[nH]c1=O the results were NTMT1 inhibitor 5%[57.5 µM].
Screening CN1CCN(C2=Nc3ccccc3Oc3ccc(Cl)cc32)CC1 returned GALC G270D act inactive, HTT-AS act -18%, HTT promoter inh -6% and NTMT1 inhibitor -3%[57.5 µM].
`CC(C)C(=O)N1c2nc(-c3ccco3)nn2C2(CCCCC2)[C@@H]2CCCC[C@@H]21` gave GALC G270D act inactive, HTT-AS act -23%, HTT promoter inh -17% and NTMT1 inhibitor 89µM*.
`CC(C)C(=O)Oc1ccc(CO)cc1[C@H](CCN(C(C)C)C(C)C)c1ccccc1` gave HTT-AS act -11%, HTT promoter inh -5% and NTMT1 inhibitor 22µM*!.
Cc1ccc(S(=O)(=O)Nc2cccnc2C(=O)Nc2nc(-c3ccccc3)cs2)cc1 was read as NTMT1 inhibitor 23%.
Screening Clc1cccc(C2=NC(c3cccs3)=Nc3ccc(Br)cc3N2)c1 returned GALC G270D act inactive, HTT-AS act 9%, HTT promoter inh -13% and NTMT1 inhibitor 89µM*.
Screening Cc1cc(Cl)ccc1NC(=O)Cn1nc(C)c2c(C)n(-c3ccccc3)nc2c1=O returned GALC G270D act inactive, HTT-AS act -23%, HTT promoter inh -19% and NTMT1 inhibitor 50µM*.
Screening CC(=O)OC1C=C(C(=O)O)C2(CO)CCC(C)C(C)(CCc3ccoc3)C2C1 (stereo unspecified) returned NTMT1 inhibitor 10%[29.8 µM].
Screening COc1ccc(OC)c2sc(N3CCN(C(=O)c4ccco4)CC3)nc12 returned GALC G270D act inactive, HTT-AS act -17%, HTT promoter inh -23% and NTMT1 inhibitor -8%.
`CCOc1ccc(C(=O)c2cn(CC(=O)Nc3cc(OC)cc(OC)c3)c3ccc(F)cc3c2=O)cc1` gave GALC G270D act inactive, HTT-AS act -48%, HTT promoter inh inconclusive and NTMT1 inhibitor 79µM*.
C=CC(C)(O)CC/C=C(/C)C(=O)OC1C(OC2OCC(OC3OC(CO)C(O)C(O)C3O)C(OC3OCC(O)C(OC4OC(C)C(O)C(O)C4O)C3O)C2O)COC(OC(=O)C23CCC(C)(C)CC2C2=CCC4C5(C)CCC(OC6OC(CO)C(OC7OC(CO)C(O)C(OC8OCC(O)C(O)C8O)C7O)C(O)C6O)C(C)(C)C5CCC4(C)C2(C)CC3O)C1O (stereo unspecified) was read as NTMT1 inhibitor 4%[6.45 µM].
For Cc1ccc(S(=O)(=O)Nc2cc(C(=O)Nc3nc(-c4ccccc4)cs3)ccn2)cc1 the results were NTMT1 inhibitor -3%[57.5 µM].
O=C(OC[C@H]1O[C@@H](Oc2ccccc2COC(=O)C2(O)C=CCCC2O)[C@H](O)[C@@H](O)[C@@H]1O)c1ccccc1 (stereo partly specified) was read as NTMT1 inhibitor -1%[29.8 µM].
`CCOC(=O)c1cccc(NS(=O)(=O)c2ccc(NC(=O)Cc3ccc(Cl)c(Cl)c3)cc2)c1` gave NTMT1 inhibitor -3%.
For CC(=O)N1c2nc(-c3ccco3)nn2C2(CCCCC2)[C@@H]2CCCC[C@@H]21 the results were GALC G270D act inactive, HTT-AS act -8%, HTT promoter inh -1% and NTMT1 inhibitor -18%.
For Cc1c(-c2cnccn2)ssc1=S the results were NTMT1 inhibitor 3.2µM*.
For COc1ccc(N2CCN(C(=O)CCc3c(C)nc4cc(-c5ccc(Cl)cc5)nn4c3C)CC2)cc1 the results were GALC G270D act inactive, HTT-AS act -78%, HTT promoter inh 0.32µM* and NTMT1 inhibitor -4%.
For Cc1ccc(S(=O)(=O)Nc2nc3n(n2)C(c2ccc(Cl)cc2)C=C(c2ccccc2)N3)cc1 (stereo unspecified) the results were GALC G270D act inactive, HTT-AS act -14%, HTT promoter inh -15% and NTMT1 inhibitor 35µM*.
COc1cc2c(C(=O)N3CCN(c4cccc(C(F)(F)F)c4)CC3)cn(CC(C)C)c(=O)c2cc1OC was read as GALC G270D act inactive, HTT-AS act -41%, HTT promoter inh inconclusive and NTMT1 inhibitor 1%.
Screening CC(C)CC(=O)Nc1cccc(-c2cn3cccnc3n2)c1 returned GALC G270D act inactive, HTT-AS act 16µM*, HTT promoter inh 78% and NTMT1 inhibitor -1%.
Cc1cccc2c(C(=O)O)cc(Cl)nc12 was read as NTMT1 inhibitor 4%.
Screening CCOCCCn1c(=N)c(C(=O)NC(C)c2ccccc2)cc2c(=O)n3cccc(C)c3nc21 (stereo unspecified) returned GALC G270D act 20µM*, HTT-AS act -30%, HTT promoter inh -26% and NTMT1 inhibitor 2%.
Screening CCOc1cc(N2CCC(O)CC2)ccc1Nc1ncc2c(n1)N(C1CCCC1)CCC(=O)N2C returned NTMT1 inhibitor -23%[57.5 µM].
For Cc1ccc(NC(=O)CN2C(=O)N/C(=C\c3cccn3-c3ccc(C(=O)O)cc3)C2=O)cc1 the results were NTMT1 inhibitor 6%.
For CN(C)c1ccc(O)c2c1C[C@H]1C[C@H]3[C@H](N(C)C)C(=O)C(C(N)=O)=C(O)[C@@]3(O)C(=O)C1=C2O the results were GALC G270D act inactive, HTT-AS act -16%, HTT promoter inh -21% and NTMT1 inhibitor 79µM*!.
`CCCCCCCCCCCCCCCC[n+]1ccccc1` gave GALC G270D act inactive, HTT-AS act -58%, HTT promoter inh inconclusive and NTMT1 inhibitor 22µM*.
For COc1cc(C(O)C(CO)Oc2ccc(CCCO[C@@H]3O[C@@H](C)[C@H](O)[C@@H](O)[C@H]3O)cc2OC)ccc1O (stereo partly specified) the results were NTMT1 inhibitor 7%[29.8 µM].
`NCCc1ccc(O)c(O)c1` gave GALC G270D act inconclusive, HTT-AS act -16%, HTT promoter inh -10% and NTMT1 inhibitor 32µM*!.
Cc1c(P(=O)(c2ccccc2)c2ccccc2)c2ccccc2n1C was read as NTMT1 inhibitor 79µM*.
Cc1ccc(Cc2nc3ccccc3nc2SCC(=O)N2CCCCC2C)cc1 (stereo unspecified) was read as GALC G270D act inactive, HTT-AS act -44%, HTT promoter inh 28µM* and NTMT1 inhibitor -3%.
Cc1ccccc1-c1nnc(C2CCN(S(=O)(=O)c3ccc(Cl)cc3)CC2)o1 was read as GALC G270D act inactive, HTT-AS act -54%, HTT promoter inh 16µM* and NTMT1 inhibitor -3%.
For Cc1cccn2c(=O)c3cc(C(=O)NC(C)c4ccccc4)c(=N)n(CCOCCO)c3nc12 (stereo unspecified) the results were GALC G270D act inactive, HTT-AS act -5%, HTT promoter inh -1% and NTMT1 inhibitor -15%.
`COc1ccc(S(=O)(=O)N2CCC(c3nnc(-c4ccccc4C)o3)CC2)c(OC)c1` gave GALC G270D act inactive, HTT-AS act -31%, HTT promoter inh inconclusive and NTMT1 inhibitor 0%.
CCC(C)C(=O)OC12C(OC(C)=O)C(C)C3(O)C(C=C(CO)CC4(O)C(=O)C(C)=CC43)C1C2(C)C (stereo unspecified) was read as NTMT1 inhibitor 5%[29.8 µM].
Screening CC(C)c1c2cc(-c3ccnc(NC4CCC(NC5CCOCC5)CC4)n3)ccc2nn1C (stereo unspecified) returned NTMT1 inhibitor 45µM*.
COc1ccc(Cn2c(CCC(=O)Nc3ccc(C)cc3C)nc3cccnc32)cc1 was read as GALC G270D act inactive, HTT-AS act -14%, HTT promoter inh -22% and NTMT1 inhibitor 15%.
`CC(C)(C)c1ccc(C(=O)NCC(c2cccs2)S(=O)(=O)c2ccc(F)cc2)cc1` (stereo unspecified) gave GALC G270D act inactive, HTT-AS act -58%, HTT promoter inh 20µM* and NTMT1 inhibitor 7%.
